Most compounds without a hit are left out; they make up all but 3.4% or so of the library.
GPR151 activ = activators of human GPR151 | Q8TDV0 | PathHunter beta-arrestin GPR151 cells, luminescence | activation, % at 11.2 µM | hit rate 1% among 650,000; in the data active = activation above about 4.9%;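 also: 0% = median of compound wells and 100% = cells with positive control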
Target sequence (Q8TDV0 whole entry, looked up): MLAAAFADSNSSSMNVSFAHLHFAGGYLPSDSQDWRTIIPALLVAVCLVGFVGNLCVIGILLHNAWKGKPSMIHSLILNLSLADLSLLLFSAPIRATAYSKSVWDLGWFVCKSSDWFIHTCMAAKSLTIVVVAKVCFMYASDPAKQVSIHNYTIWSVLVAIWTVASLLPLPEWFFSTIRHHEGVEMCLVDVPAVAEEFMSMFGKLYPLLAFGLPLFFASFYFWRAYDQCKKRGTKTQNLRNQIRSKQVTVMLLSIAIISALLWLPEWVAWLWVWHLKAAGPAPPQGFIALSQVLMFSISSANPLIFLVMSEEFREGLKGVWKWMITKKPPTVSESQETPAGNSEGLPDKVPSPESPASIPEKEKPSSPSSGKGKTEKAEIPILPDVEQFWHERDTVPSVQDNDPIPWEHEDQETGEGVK
FBW7 activator = activators of human E3 ligase FBW7; AlphaScreen FBW7–phospho-cyclin E peptide binding, activator screen; hit rate 0.13% among 650,000; AID 1259310; normalized activity (activation), % at 26.1 µM; in the data active = normalized activity above about 1.9%;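 also: purified mutant Fbw7 with reduced substrate affinity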
MITF inh = inhibitors of human MITF; O75030; AlphaScreen MITF homodimerization, bead proximity signal; inhibition, % at 2.6 µM; hit rate 0.91% among 650,000; AID 1259374; in the data active = inhibition above about 50%;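 also: 0% = vehicle wells with protein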
TEAD-YAP inh = TEAD-YAP interaction inhibition. hit rate 1.4% among 640,000. inhibition, % at 9.12 µM. HEK-TIYL cells, TEAD-Gal4/YAP UAS-luciferase luminescence; in the data active = inhibition above about 32%;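 also: 0% = median of test compound wells and 100% = reference inhibitor wells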
An asterisk follows results filed as active.

SMILES	GPR151 activ	FBW7 activator	MITF inh	TEAD-YAP inh
COc1ccccc1OCc1nc2ccccc2n1Cc1ccc(C)cc1	-1.2	-0.2	12.7	-15.0
Nc1nc(Nc2cnccn2)nc2c1ncn2-c1ccsc1	-1.6	0.0	13.2	42.7*
COc1ccc2c(c1)C1C=CCC1C(c1ccc(C(=O)O)cc1)N2 (stereo not drawn)	-2.1	-1.4	52.0*	-14.2
CCOc1ccc(CN2CCN(S(=O)(=O)CC)CC2)cc1OC	-0.9	-0.1	36.9	-4.7
O=C(NCc1cccc(C(F)(F)F)c1)c1csc(Nc2ccc(C(F)(F)F)cc2)n1	1.3	0.0	-11.4	-5.7
CN(C)S(=O)(=O)N1CCC(Oc2cccc(C(=O)NC3CCCCC3)c2)CC1	1.3	0.1	-0.7	43.3*
O=c1c2ccccc2c(-c2ccc(Br)cc2)nn1-c1ccccc1	-1.4	0.2	5.5	10.1
Cn1c(=O)c2c(nc(Cl)n2Cc2cccc(C(F)(F)F)c2)n(C)c1=O	0.7	0.5	18.4	36.6*
OCc1ccccc1-c1cnc2ccc(NCc3cccs3)nn12	0.2	0.0	12.8	4.1
Cc1cnc2c(c1NCCCN(C)C)c(=O)n(C)c(=O)n2C	2.9	-0.1	0.7	36.5*
Cc1cccc(NC(=O)c2ccc(N)cc2)n1	-5.6	-0.1	9.7	61.4*
Cc1ccc(-c2c[n+]3c(n2-c2ccc(C)cc2)CCCCC3)cc1	4.1	0.3	14.1	85.1*
O=C(CSc1nnc(-c2ccccn2)n1-c1ccccc1Cl)Nc1nccs1	-0.1	0.0	-1.6	58.9*
O=C(NCc1ccc(C(F)(F)F)nc1)c1ccc2cncc(-c3ccccc3)c2n1	1.5	-0.2	12.8	48.7*
CC(C)c1cc(CNC(=O)c2cc(COc3ccc4ncccc4c3)on2)on1	-0.4	0.1	12.2	17.7
CCCCCn1c(NCCO)nc2c1c(=O)[nH]c(=O)n2C	-1.3	0.1	-3.2	-0.5
CCc1c(Cc2[nH]c(C)c(C(C)=O)c2C)[nH]c(C(=O)O)c1C	-1.8	15.0*	-146.2	8.5
O=C1c2ccccc2C(=O)N1Cc1cccnc1	0.8	0.0	10.6	-2.6
Cc1cc(C(=O)NC23CC4CC(CC(C4)C2)C3)ccc1[N+](=O)[O-]	0.6	0.1	6.3	-5.8
Cc1ccccc1NS(=O)(=O)c1ccc(N2CCCC2=O)cc1	0.1	0.0	4.0	47.5*
COc1cc(C(Nc2ccccn2)c2ccc3ccc(C)nc3c2O)cc(OC)c1O (stereo not drawn)	-0.5	-0.3	19.1	32.6*
O=C(CCl)NCCOc1ccc(Cl)cc1Cl	-0.6	0.1	9.4	41.4*
CCCC(=O)NC(c1ccc(OC)cc1)c1c(O)ccc2ccccc12 (stereo not drawn)	0.1	-0.2	-14.6	44.5*
COc1ccc2nc(NC(=O)c3cccs3)sc2c1	-8.0	0.1	-3.7	43.6*
COC(=O)C1=C(OC)C(=O)OC12C=CC(=O)C=C2	-1.0	0.2	17.9	79.8*
SMILES	GPR151 activ	FBW7 activator	MITF inh	TEAD-YAP inh
C=CCc1cccc(/C=N/NC(=O)CCCO)c1O	-0.1	-0.1	29.5	5.7
CCN(C1CCCCC1)S(=O)(=O)c1ccc(C(=O)Nc2ccc(F)cc2)cc1	0.8	0.2	-0.8	33.3*
FC(F)(F)c1ccc(Nc2nc(NCCN3CCOCC3)c3ncn(-c4ccsc4)c3n2)cc1	1.0	0.1	13.3	20.0
Cc1ccc(NC(=O)Cn2cnc3c(nnn3Cc3ccccc3)c2=O)cc1	1.1	0.2	17.3	1.4
O=c1c(-c2ccc3c(c2)OCCCO3)coc2cc(O)ccc12	-3.0	0.0	-1.4	75.1*
Oc1ccc(CCNc2nc(Nc3ccccc3)nc3nc[nH]c23)cc1	-0.3	-0.1	6.8	51.8*
O=C(c1ccccc1)N1CCN(Cc2ccccc2)CC1	4.2	0.0	13.3	4.0
CC(C)[C@@H](CO)Nc1ccc2ncc(-c3cccc(Cl)c3)n2n1	-0.4	2.0*	-1.8	5.5
O=C(NCc1nc2ccccc2[nH]1)c1csc(N2CCc3ccccc3C2)n1	-0.4	0.1	22.3	-1.6
C=CCc1cc(Cl)ccc1OCCNCCOC	4.0	0.3	43.7	5.4
O=C(O)CCCN1C(=O)/C(=C/c2ccc(O)cc2)SC1=S	-5.5	-0.2	15.1	75.4*
COc1ccc(Cl)cc1NS(=O)(=O)c1ccc(OC)c(OC)c1	0.6	0.0	13.5	-2.9
Cc1c2c(=O)n(-c3nc4ccccc4s3)[nH]c2cc(=O)n1Cc1ccccc1Cl	-0.5	0.0	90.7*	8.9
O=C1c2ccc([N+](=O)[O-])cc2C(=O)N1c1ccc(O)cc1	1.8	-0.1	-4.5	6.5
O=C(Nc1ccc(Br)cc1F)c1coc2ccccc12	-0.8	-0.1	-10.3	-65.6
O=C(c1ccccc1)c1ccccc1-n1cccc1	-1.8	-0.2	1.6	4.2
O=[N+]([O-])c1c(Cl)cc(O)c2c1C1C=CCC1C(c1ccc(Cl)cc1)N2 (stereo not drawn)	1.0	0.1	32.0	14.0
CCOC(=O)c1cc2c3c(c1)C1C=CCC1C(c1ccc(F)cc1)N3CC1CC=CC21 (stereo not drawn)	-1.8	0.2	6.4	5.5
CC(=O)NC1=NN(C(C)=O)C(C)(c2cccs2)S1 (stereo not drawn)	-1.0	-0.1	1.0	60.3*
O=C(COc1ccccc1Cl)Nc1nccs1	-10.8	0.2	19.2	91.1*
O=C(c1ccc(Cn2nnc3ccccc3c2=O)cc1)N1CCc2ccccc2C1	0.1	0.0	-6.8	1.7
COc1cc([N+](=O)[O-])c2nccnc2c1	1.8	-0.7	-0.4	1.1
CCOc1ccc(NC(=O)C2=C(C)NC(=O)NC2c2ccc(C)cc2)cc1 (stereo not drawn)	-0.8	0.1	-17.1	33.2*
COc1ccc(CCNc2cc(O)c(CC(=O)Nc3ccccc3)c3cc(OC)c(OC)cc23)cc1OC	-1.1	0.3	12.4	-0.9
COC(CN1C(=O)C(=O)/C(=C(\O)c2ccccc2)C1c1ccccc1)OC (stereo not drawn)	0.8	-0.1	-1.4	7.1
SMILES	GPR151 activ	FBW7 activator	MITF inh	TEAD-YAP inh
COc1ccccc1C(=O)NCCN1Cc2ccccc2C1=O	0.5	0.0	8.0	-5.5
c1cncc(CNc2ncnc3nc(Nc4ccc5ncccc5c4)[nH]c23)c1	-1.8	-0.2	-2.6	37.7*
c1ccc(Nc2nc(Nc3ccc(N4CCOCC4)cc3)c3[nH]cnc3n2)cc1	0.6	0.0	2.9	47.0*
CSc1ncc(C(=O)Nc2ccc(C(C)C)cc2)c(C)n1	1.6	0.3	-0.3	-11.7
Cc1cc(C)c(CN2CCN(C3CCN(C(C)C)CC3)C(CCO)C2)cc1C (stereo not drawn)	-0.7	-0.1	-2.3	0.7
COc1ccc(/C=C2\NC(=S)NC2=O)cc1C	0.6	-0.1	-12.0	-22.4
O=C(NCCc1ccccc1)C1CC(=O)N(CCc2ccccc2)C(=Nc2ccc(Cl)cc2)S1 (stereo not drawn)	-0.9	0.1	-0.1	3.0
O=Cc1ccc(-c2ccc(NC3CC3)nc2)cc1	-3.4	-0.2	5.1	34.2*
O=C1NC(=Nc2ccc(F)cc2)S/C1=C\c1ccco1	1.4	0.1	20.9	-10.0

Assay outcomes from PubChem BioAssay.
